# From PubChem BioAssay
# MARV entry inh – qHTS for inhibitors of binding or entry into cells for Marburg Virus; Marburg virus pseudotyped entry inhibition, cell reporter; Potency, µM (doses to about 37.8 µM), hits mostly inhibitors; 300,000 compounds, 1.8% hits; calls by dose curve; tested in HEK293 cells
# CHX counter – Cycloheximide Counterscreen for Small Molecule Inhibitors of Shiga Toxin; cell reporter, cycloheximide protein synthesis inhibition counterscreen; max response, %; 300,000 compounds, 12% hits; in the data active = max response mostly above about 13%, no sharp cut-off; inactive = mostly below about 14%; note: read at 38.3 µM for the half of the compounds with a filed dose
# LASV entry inh – qHTS for Inhibitors of binding or entry into cells for Lassa Virus | Lassa virus pseudotype entry inhibition, cell reporter | Potency, µM (titrated, usually from 37.9 µM), usual class: inhibitors | 300,000 compounds, 1.2% hits; calls by dose curve; tested in HEK293 cells; note: nearly all actives have a fitted effect of over 50% in size
# VACV Venus inh – qHTS for Stage-Specific Inhibitors of Vaccinia Orthopoxvirus: Venus Reporter Primary qHTS. Potency, µM (titrated, usually from 36.5 µM), most hits filed as inhibitors. Vaccinia virus Venus reporter expression, fluorescence. 330,000 compounds, 0.46% hits; calls by dose curve; tested in A549 cells; note: nearly all actives have a fitted effect of over 30% in size
# VACV mCherry inh – qHTS for Stage-Specific Inhibitors of Vaccinia Orthopoxvirus: mCherry Reporter Primary qHTS. Potency, µM (top dose mostly 36.5 µM), usual class: inhibitors. Vaccinia virus mCherry reporter infection, fluorescence. 310,000 compounds, 0.63% hits; calls by dose curve; tested in A549 cells; note: nearly all actives have a fitted effect of over 35% in size
# Shiga inhibitor – A qHTS for Small Molecule Inhibitors of Shiga Toxin; Vero cells, Shiga toxin protein synthesis inhibition reporter; inhibition, % at 38.7 µM; 290,000 compounds, 9.2% hits; AID 2315, 2010; in the data active = inhibition mostly above about 28%, no sharp cut-off; inactive = mostly below about 43%
# Hits are given with their value; i = inactive; ? = inconclusive; nt = not tested or not shown. The entries come from a sample that favours hits as a whole.
SMILES,MARV entry inh,CHX counter,LASV entry inh,VACV Venus inh,VACV mCherry inh,Shiga inhibitor
Nc1cc2c(cc1O)CCCC2,i,51.4,i,i,i,i
Cc1cc(/C=C2\SC(=S)NC2=O)cc(C)c1O,nt,15.5,nt,nt,nt,i
Cn1c(-c2cccs2)nc2ccccc21,?,34.8,i,i,i,124.6
CC(=O)Nc1cccc(C(=O)NCc2ccc3c(c2)CCN3C(=O)c2ccc(F)cc2)c1,nt,nt,i,i,i,nt
O=C(NCc1ccccc1)c1cc2ccc(O)cc2oc1=O,i,21.4,i,i,i,42.2
COC(=O)c1ccc(C2c3c(-c4ccccc4O)n[nH]c3C(=O)N2Cc2cccnc2)cc1 (stereo unspecified),i,nt,?,i,i,nt
O=C(Cn1ccn(-c2cccc(Cl)c2)c(=O)c1=O)c1ccc(F)cc1,nt,nt,i,i,i,nt
COc1ccc(C(=O)c2cc([N+](=O)[O-])ccc2N2CCN(C)CC2)cc1,7.1µM,i,i,i,?,i
Cc1cccc(NCCC(=O)c2ccc(Br)cc2)c1,i,24,i,i,i,i
Cc1cccc(NC(=O)c2cc(-c3cc(Cl)ccc3O)n[nH]2)c1,?,37.3,?,i,i,76.1
Cc1nn(-c2ccccc2)nc1-c1nnc(-c2ccc(C(F)(F)F)cc2)o1,?,i,i,i,i,i
Cc1ccc(/C=N/NC(=O)c2ccccn2)s1,6.5µM,49,?,i,i,44
O=C(Nc1ccn(Cc2ccccc2)n1)c1ccc(F)cc1,nt,45,nt,nt,nt,85
COc1ccc2c(c1)nc(SCC(C)O)n2C (stereo unspecified),i,12,i,i,i,i
O=[N+]([O-])c1cc(Cl)c2cccnc2c1O,?,i,i,?,28.2µM,i
CCc1cccc(C)c1NC(=O)CCS(=O)(=O)c1ccc2c(c1)oc(=O)n2C,nt,nt,i,i,i,nt
O=C(COc1ccccc1)Nc1ncccn1,i,i,i,i,i,i
CNC(=O)C1CCC(Cn2c(=O)c3sccc3n(CC(=O)NCc3ccccc3)c2=O)CC1 (stereo unspecified),nt,nt,i,i,i,nt
Cc1occc1-c1nc(-c2ccccn2)no1,11µM,26,?,i,?,68
COc1ccc(Cl)cc1S(=O)(=O)NC(C)C(=O)NCc1cccnc1 (stereo unspecified),i,i,nt,i,i,i
c1ccc(-c2nnc(SCCC3OCCCO3)o2)cc1,i,42.6,?,nt,nt,104.1
Oc1ccc(/C=N/NC(=S)Nc2cccnc2)c(O)c1,?,29,?,?,?,52
CCOC(=O)C1C(=O)C=C(c2ccc(Br)cc2)CC1c1ccco1 (stereo unspecified),?,i,15µM,nt,nt,i
Clc1ccc(Oc2cnc3ccccc3n2)cc1,i,20.5,i,nt,nt,32.9
CN(C)c1ccc(/C=N/NC(=S)NCc2ccco2)cc1,?,i,2.06µM,i,i,23.4
SMILES,MARV entry inh,CHX counter,LASV entry inh,VACV Venus inh,VACV mCherry inh,Shiga inhibitor
CC(=O)N1CCN(C(=S)Nc2ccc(Oc3ccccc3)cc2)CC1,i,i,i,i,i,i
Cc1cccc(N(CC(=O)NCCSCc2ccccc2)S(=O)(=O)c2ccccc2)c1C,?,nt,?,i,i,nt
Cc1ccc(C(CC(=O)NCC2(c3ccccc3)CCCC2)c2ccccc2)c(O)c1 (stereo unspecified),?,nt,?,i,i,nt
C=CC[C@@H]1C=CC(ON=C(C)CCC(=O)OC[C@H]2O[C@H](C#Cc3ccccc3)C=C[C@H]2Oc2ccc(C)cc2)[C@H](CO)O1 (stereo partly specified),i,nt,nt,nt,nt,nt
C=CCn1c(-c2sccc2C)n[nH]c1=S,i,i,i,i,i,i
Cc1nc2cc(NC(=O)[C@@H]3C[C@@H](Sc4ccccn4)CN3Cc3ccccc3F)ccc2s1,nt,nt,nt,i,i,nt
COc1cccc(CNC(=O)CCn2cccn2)c1,nt,nt,i,i,i,nt
Cc1cc2nc(NCCCO)n(CC(=O)c3cc(C(C)(C)C)c(O)c(C(C)(C)C)c3)c2cc1C,nt,nt,nt,10µM,?,nt
O=C(/C=C/c1ccccc1)Nc1nc2n(n1)C(c1ccc(F)cc1)C=C(c1ccccc1)N2 (stereo unspecified),i,nt,i,i,i,nt
